# The list is not random: actives were taken first. Their share in the collection is about 1.4%.
# AID504770 – E. coli YBA685 growth inhibition, screen for V. cholerae RctB inhibitors; E. coli YBA685 rctB-dependent plasmid, OD600 growth, 3 h; active compounds read low; z-score (test concentration not listed); actives 0.27% (n = 130,000); in the data active = z-score below about -2, passing the limit was not always enough
# PV pol inh – poliovirus RNA polymerase inhibition | actives 0.66% (n = 150,000) | % elongation, % (compound at 16.7 µg/mL) | poliovirus polymerase elongation, fluorescence polarization; active compounds read low | P03300; in the data active = % elongation below about 90%
# Mtb MenB inh – blocks the Mycobacterium tuberculosis MenB enzyme; inhibition, % (no concentration beside the values); actives 0.43% (n = 100,000); MenB enzyme assay, absorbance read-out; in the data active = inhibition above about 21%, passing the limit was not always enough
# Target sequence (P9WNP5 whole entry, looked up): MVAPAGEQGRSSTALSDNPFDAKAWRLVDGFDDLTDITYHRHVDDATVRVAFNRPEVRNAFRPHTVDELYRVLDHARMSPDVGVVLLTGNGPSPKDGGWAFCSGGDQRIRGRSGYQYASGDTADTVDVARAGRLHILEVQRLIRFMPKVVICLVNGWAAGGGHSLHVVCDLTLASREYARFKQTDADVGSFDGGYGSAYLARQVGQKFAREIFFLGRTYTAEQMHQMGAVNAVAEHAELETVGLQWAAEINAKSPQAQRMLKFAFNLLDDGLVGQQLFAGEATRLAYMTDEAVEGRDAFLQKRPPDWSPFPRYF
# MbtI inh – MbtI salicylate synthase inhibition. actives 0.89% (n = 100,000). purified MbtI enzyme, fluorescence intensity read-out. inhibition, % (no concentration beside the values). AID 493033; in the data active = inhibition mostly above about 56%, no sharp cut-off; inactive = mostly below about 77%
# * = called active by the depositor; i = inactive; x = not tested or not shown; ! = not confirmed by another sample.
SMILES,AID504770,PV pol inh,Mtb MenB inh,MbtI inh
COc1ccc2nc3oc(C(=O)NCCC4=CCCCC4)cc3cc2c1,-5.2*,102,-3,-82
Cn1ncc2c(c(SCc3ccc(Cl)cc3Cl)nn2C)c1=O,-2,101,-17,21
O=C1c2cccc3c(N4CCCCC4)ccc(c23)C(=O)N1c1ccccn1,-0.25,78,36*,-2
Cc1ccc2c(c1)c1c3n2CCN(C(=O)CN2CCN(C(=O)c4ccco4)CC2)C3CCC1 (stereo not drawn),-0.55,103,-49,-30
COC(=O)c1ccc(C(=O)OC)cc1,0.3,105,-14,x
COc1ccc(NC(=O)c2cnn(-c3ccc(C)c(C)c3)c2C2CCNCC2)cc1Cl,0.85,98,-1,6
CCN1C(=O)N(c2ccccc2)P(=S)(N2CCCC2)c2cc3c(cc21)OCCO3 (stereo not drawn),-0.25,87*,-18,90*
CC1(C)CC(NC(=O)CCc2ccccc2)CC(C)(C)N1,0.7,101,39*,4
CCCOc1ccc(C(=O)O)cc1,-0.15,103,x,-5
CC1=C(/C=C/C(C)=C/C=C/C(C)=C/C(=O)Nc2ccc(O)cc2)C(C)(C)CCC1,x,101,8,-18
CC1(C)Cc2ccccc2C2=NNC(=O)C2=N1,-0.75,84*,6,5
COC(Cn1c(-c2ccc(C)cc2)n[nH]c1=S)OC,0.3,100,-8,18
FC(F)(F)c1ncncc1-c1nnnn1-c1ccccc1,1.3,104,11,-1
CCOC(=O)c1sc(SCC(=O)c2ccc(Cl)cc2Cl)nc1C,-0.3,86*,1,0
O=C(O)CCCN1C(=O)c2ccccc2C1=O,0.4,103,4,x
Cc1cc(C)c2c(N)c(C(=O)c3ccccc3O)sc2n1,-0.3,104,-45,-1
Cc1cc(NCCN2CCCCC2)c2ccc3ccccc3c2n1,1.1,69*,-1,i
CC1=NOC(=O)/C1=C/c1ccc(O)cc1,-1.9,99,-38,92*
Cc1ccccc1Nc1cc2ccccc2c(=O)[nH]1,-4*,x,x,7
CC(C)N(Cn1nc(-c2ccccc2)n(-c2ccccc2)c1=S)C(C)C,-0.3,100,-47,15
OC(c1ccc(Cl)cc1)C(O)c1nc2ccccc2[nH]1 (stereo not drawn),-0.3,100,0,-6
CCN(C(=O)CSc1ccc(S(=O)(=O)N(C)C)cn1)C1=CCCC1,-0.7,101,-27,5
CCC(C)(C)C(=O)Nc1nnc(COC)s1,0.25,101,33*,10
CN1CCN(S(=O)(=O)c2ccc(Br)cc2)CC1,-1.3,101,-1,x
Cc1sc2nc3n(c(=O)c2c1-c1ccccc1)CCC3,-2.8,76*,-19,87
SMILES,AID504770,PV pol inh,Mtb MenB inh,MbtI inh
CCNS(=O)(=O)c1ccc(S(=O)(=O)N(Cc2ccccn2)C2CCCCC2)cc1,-0.6,105,-24,-13
Cc1cccc(CSc2nc3nc[nH]c3c(=O)[nH]2)c1,-1.8,101,-16,13
CC1=C(/C=C/C(C)=C/C=C/C(C)=C\C(=O)O)C(C)(C)CCC1,-0.05,101,50*!,-12
O=C1CN(/N=C/c2ccc(-c3ccc([N+](=O)[O-])cc3)o2)C(=O)N1,x,100,-4,17
Cc1nc(-c2c(C)[nH]c3ccccc23)cs1,0,89*,9,87*
CCOc1ccc(CCNC(=O)c2cnc3sc(N4CCCC4)nn3c2=O)cc1,x,5.0*,x,x
COC(=O)/C(C#N)=C/c1cccc(/C=C(\C#N)C(=O)OC)c1,0.4,100,-35,17
N=Cc1cc(-c2ccccc2)oc1S,-0.55,99,-78,20
CCn1cc(C(=O)O)c(=O)c2cnc(N3CCNCC3)nc21,-3.2*,98,-19,-9
O=C1C=CC(=O)N1Cc1cccs1,-4.2*,x,x,x
Cc1cc(C)c(C(=O)COC(=O)c2nccnc2N)cc1C,-0.35,106,-16,106
NCC(c1ccccc1)c1ccccc1,-0.45,103,-23,0
Cc1ccc2o/c(=N\O)c(C(N)=O)cc2c1,-1.6,100,-12,100*
NC(=O)C1CCCN(C(=O)Nc2ccc(F)cc2)C1 (stereo not drawn),-0.4,106,-11,-11
COc1cc2cc3c4c(cc(OC)c(OC)c4c2cc1OC)CCN3C,0,18*,1,x
Fc1ccc(-c2nc3n(n2)Cc2ccccc2-3)cc1,-0.5,100,-7,-10
COC(=O)N(c1ccccc1)P1(=S)OCCO1,1.1,96,37*,102*
Cc1nc2ccccc2c(=O)n1-c1ccc(C(=O)NC(C)c2ccccn2)cc1 (stereo not drawn),1.8,34*,-35,0
CN(C)CCN1CCNCC1,1.1,103,34*,-1
NC(=O)CSc1nnnn1-c1ccccc1,-0.8,106,-8,x
Nc1ncc(N=Nc2cc(C(=O)O)cc(C(=O)O)c2)s1,0,82*,-273,19
CCCSc1nc(-c2ccccc2)[nH]c1S(=O)(=O)c1ccc(C)cc1,x,-16*,x,x
O=C(Nc1ccccc1)Nc1ccc2nnsc2c1,-1.5,103,9,3
CCN(CC)c1ccc(C=C2C(=O)OC3(CCCC3)OC2=O)cc1,-0.1,110,-96,72*
O=C1c2ccccc2C2(CCCC2)C(=O)N1Cc1ccccc1,0.35,x,x,x
SMILES,AID504770,PV pol inh,Mtb MenB inh,MbtI inh
CC1CN(C2CCN(C3CC4CCC3C4)CC2)CC(C)O1 (stereo not drawn),-0.3,x,x,-13
Cc1cc(C)c(C#N)c(=O)[nH]1,0.95,111,-19,99
CCCCC1SC(/N=C/c2ccc(Cl)cc2)=NNC1=O (stereo not drawn),-0.65,106,-2,x
CCc1cccc(NC(=O)CN(C2=NC3CS(=O)(=O)CC3S2)c2cccc(C)c2)c1 (stereo not drawn),-2.5*,100,-11,-5
C1CC(CCN2CCOCC2)CCN1,2,106,-69,-7
Clc1nc(Cl)nc(NCCC2=CCCCC2)n1,2,78*,17,8
CCOC(=O)c1c(CN(C)C)oc2ccc(O)cc12,-0.75,105,-11,-15
C=CC1=C(C(=O)O)N2C(=O)[C@@H](NC(=O)/C(=N\O)c3csc(N)n3)[C@H]2SC1 (stereo in doubt),-5.1*,100,0,-4
CCN(CC)CCN=Cc1c(O)[nH]c(=O)[nH]c1=O,2.3,100,-92,4
Clc1ccc(CNc2nc3ccccc3[nH]2)cc1Cl,-2.8*,98,-12,-9
COc1cccc(C2N(Cc3ccccc3)C(=O)C2(F)F)c1OC (stereo not drawn),1.8,89*,x,0
O=C(Nc1ccc(NC(=O)c2ccccc2O)cc1)c1ccccc1,1.1,x,x,x
CCN(CC)C(=O)Oc1cc(COC)nc(-c2ccccc2)n1,-3*,x,x,x
Cc1[nH]c(=S)sc1CC(=O)NC1CCCCC1C (stereo not drawn),1.7,98,-2,84*
CCN1C(=O)CC(C(=O)Nc2ccccc2)SC1=Nc1ccccc1 (stereo not drawn),-0.4,103,-7,-24
COc1ccc(NS(=O)(=O)c2ccc3oc(SC/C(O)=C(\C#N)c4nc5ccccc5s4)nc3c2)cc1,-0.85,106,-24,42
CCCC(=O)c1ccc2[s+]c3ccccc3[n+](CCCN(C)C)c2c1,-0.6,89*,-38,x
Cc1ccc(C)n1-c1ccc(C(=O)NCC(=O)O)cc1,-0.6,69*,-13,8
COc1ccc(Cl)cc1NC(=O)c1cc2c(Cl)nc3ccc(C)cc3c2s1,-1.1,101,-11,0
CC(C)(C)Sc1ccc(C(=O)O)s1,-0.3,x,x,57*

# Bioassay records deposited in PubChem by ICCB-Longwood Screening Facility, Harvard Medical School.
